Test results reported in PubChem BioAssay (NCI).
This is part of a sample that, as a whole, favours compounds with a hit. Of some 79,000 tested, about 15% had one in any assay. A number with no mark means an inactive call. Activity calls are given as the source filed them. Rule as the data show it: active = growth inhibition above about 70%; inactive = the rest.

What was measured:
[1] = NCI Yeast Anticancer Drug Screen. Data for the rad50 strain (AID 155);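 also: 0% = growth of vehicle-only cultures of the same strain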; settings: S. cerevisiae rad50 strain growth inhibition; at 50.0 µM; stronger effect = higher value
Procedure, shortened: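 Cells are treated with compound, grown, and their growth is then scored against vehicle-only cultures of the same repair-deficient yeast strain.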

[2] = NCI Yeast Anticancer Drug Screen. Data for the mec2-1 strain (AID 157); settings: S. cerevisiae mec2-1 strain, at 50.0 µM, stronger effect = higher value
Procedure, shortened: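 Readout is yeast growth inhibition, normalised to vehicle-treated controls, in the mec2-1 strain exposed to compound.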

[3] = NCI Yeast Anticancer Drug Screen. Data for the sgs1 mgt1 strain (AID 161);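 also: 0% = growth of cultures given vehicle only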; settings: S. cerevisiae sgs1 mgt1 strain, at 50.0 µM, stronger effect = higher value
Procedure, shortened: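 Percent growth inhibition was derived by comparing compound-exposed mutant yeast with vehicle-exposed cultures. The strain carries alterations in DNA damage repair.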

[4] = NCI Yeast Anticancer Drug Screen. Data for the cln2 rad14 strain (AID 165);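 also: 0% = growth equal to vehicle treated cultures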; settings: S. cerevisiae cln2 rad14 strain, at 50.0 µM, stronger effect = higher value
Procedure, shortened: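 Relative to vehicle controls, growth inhibition of compound-treated cln2 rad14 yeast was recorded.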

[5] = NCI Yeast Anticancer Drug Screen. Data for the bub3 strain (AID 167); settings: S. cerevisiae bub3 mutant strain, at 50.0 µM, stronger effect = higher value
Procedure, shortened: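 Part of a panel of yeast mutants defective in DNA damage repair or cell cycle regulation. Each strain is grown with compound, and inhibition is calculated relative to solvent-treated cultures.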

[6] = NCI Yeast Anticancer Drug Screen. Data for the mlh1 rad18 strain (AID 175); settings: S. cerevisiae mlh1 rad18 strain growth inhibition; at 50.0 µM; stronger effect = higher value
Procedure, shortened: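 Test agents were incubated with a yeast strain of defined genotype (DNA damage repair defect). Inhibition of growth was derived by comparison with vehicle-exposed cultures.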

| SMILES | growth inhibition [1] | growth inhibition [2] [%] | growth inhibition [3] | growth inhibition [4] | growth inhibition [5] | growth inhibition [6] |
| --- | --- | --- | --- | --- | --- | --- |
| N#CCC(=O)NCc1ccncc1 | -13.8% | -50.4 | -24.7% | 7.85% | -41% | -13.1% |
| C/C(CCN(C)C)=N\OC(=O)c1ccccc1 | -12.2% | -25.9 | -33.2% | -6.65% | -6.95% | -26.9% |
| C=CCNC(=S)/N=C\c1c(C)[nH]n(-c2ccccc2)c1=O | -23.8% | -27.2 | -24.6% | -17.6% | -17.6% | -5.7% |
| C[C@@H]1C[C@@H]2C(=O)N(c3ccccc3)C(=O)[C@@H]2c2[nH]c3ccc(Br)cc3c21 | 0.2% | -12.6 | 15.8% | 0.25% | -7.95% | -20.1% |
| O=C1OC(=O)C(Cl)=C1Cl | 16.6% | -10.5 | 28.8% | 10.7% | 9.4% | 22.3% |
| CSC1(C(=O)O)C2CCC3C2CCC31 (configuration not stated) | 12.7% | 16.1 | 9.95% | 26.9% | 51.2% | 41.5% |
| CCCCCCCCCc1cc(=O)c2ccc(OCc3ccccc3)cc2o1 | -42.5% | -28.6 | -21.1% | -11.2% | -28.6% | -42% |
| O=C1NC(c2cccc3ccccc23)Nc2ccccc21 (configuration not stated) | 3.05% | -14.8 | 9.2% | -6.6% | 0.85% | 0.8% |
| COC(=O)CCNC(=O)OCc1ccccc1 | 14.6% | 30 | -16.7% | 26.6% | -49.6% | -75% |
| CCC/C(=C(\C)c1ccccc1)c1ccccc1 | 46.1% | 33.6 | 37.7% | 14.1% | -11.5% | 33.3% |
| Cc1ccc(SCCCN(C)C)cc1 | 42% | 17.6 | 35.6% | 15.2% | 14.2% | 16.3% |
| Cc1[nH]c(=O)nc(N(CCO)/N=C/c2ccc(Cl)cc2)c1C(=O)Nc1ccc(Cl)cc1 | 6.7% | 38.6 | -18.1% | 12.4% | -13.3% | -36% |
| CON(C)c1nc2ccccc2o1 | -22.1% | -8.45 | -9% | -16.8% | -2.3% | -17.6% |
| O=C(Nc1cc(-c2ccccc2)[nH]n1)c1ccccc1Cl | 22.1% | 16.6 | 60.5% | 31.2% | 42.1% | 28.3% |
| C#CCNC(=O)CCC(N)C(=O)O (configuration not stated) | -0.1% | -15.2 | -14.8% | 3.05% | -11.8% | 2.65% |
| COc1cccc(OC)c1OCC1CO1 (configuration not stated) | 6.95% | 9.8 | 0.2% | -14.4% | 2.3% | 9.95% |
| O=C(O)c1ccc2c(c1)C(=O)c1c(c(O)c3ccccc3c1O)C2=O | 9.25% | 6.25 | 9.6% | -11.7% | 12.3% | -8.55% |
| CCCCCCCCCCCCCC(=O)Oc1ccc2ccccc2c1 | -4.05% | 3.5 | -3.85% | 5.7% | -10.1% | 8.7% |
| O=C(O)/C=C/c1c(Cl)cccc1Cl | -14.6% | -8.05 | -11.9% | -37.2% | -18.1% | -5.8% |
| Cc1cccc(C)c1NC(=O)C(=O)Cc1nc2ccccc2s1 | -12.1% | -0.45 | -9.25% | -4.45% | -30.5% | -6.8% |
| O=C(O)c1cccc2c1C(=O)c1c(O)cccc1C2=O | 35.9% | 19.9 | 42.4% | 25.9% | 13.2% | 30.2% |

| SMILES | growth inhibition [1] | growth inhibition [2] [%] | growth inhibition [3] | growth inhibition [4] | growth inhibition [5] | growth inhibition [6] |
| --- | --- | --- | --- | --- | --- | --- |
| O=c1[nH]cc(SSc2c[nH]c(=O)[nH]c2=O)c(=O)[nH]1 | 13.4% | 15.7 | 4.2% | -25.3% | 29.9% | 12.9% |
| CC(C)c1ccc(C(C)C)c(Cl)c1 | 43.7% | 13.9 | 16.4% | 7.95% | -12.6% | 12.5% |
| CC[P+]1(c2ccccc2)[C@@H](C)CC[C@@H]1C | 15.1% | 7.45 | 12.6% | 8.1% | 3.75% | 37.7% |
| NC(=O)NC(c1ccc(O)cc1)c1cc2c(cc1O)OCO2 (configuration not stated) | -4% | 1.9 | -11.8% | -36.8% | 5.75% | -0.55% |
| CC(=O)OCCn1c(=O)sc2ccccc21 | 3.1% | 13.8 | 3.2% | -8.35% | -10.7% | -1.4% |
| CSc1ccc(NC(=O)Nc2cc(Cl)c(Cl)cc2C)cc1 | 4.7% | 60.5 | 46.8% | -1.95% | 35% | 25.2% |
| CC1=CCC(C(C)(C)NC(=O)c2ccccc2)C/C1=N/O (configuration not stated) | -56.7% | -43 | -60.3% | -49.2% | -43.7% | -66.5% |
| CC(=O)OCC1OC(n2cc(I)c(=O)[nH]c2=O)C(OC(C)=O)C(OC(C)=O)C1OC(C)=O (configuration not stated) | -29.9% | -22.1 | -12.2% | -27.4% | -29.5% | -13.2% |
| CC(c1ccccc1)n1cnc2c(=S)nc[nH]c21 (configuration not stated) | 17.1% | -20.9 | -7.55% | 3.35% | -5.85% | -9.95% |
| Cc1ccc2c(c1)C(c1ccccc1)(c1ccccc1)N(c1ccccc1)S2(=O)=O | 51.2% | 34.2 | 64.7% | 25.2% | 20.5% | 58.6% |
| NC(CCC1CCCCC1)C(=O)O (configuration not stated) | -7.75% | 6.8 | 0.5% | -3.65% | 22.6% | 3.7% |
| S=c1[nH]ncn1/N=C/c1ccccc1Cl | 23.6% | 37 | 54.4% | 22.9% | -5.65% | 37.6% |
| Clc1ccc(N=C(Oc2ccc(Cl)cc2)c2ccccc2)cc1 | 4.95% | 7.35 | -4.85% | -12.4% | 0.25% | 3.6% |
| CCC(=O)[C@H]1CC[C@H]2[C@@H]3CCC4=CC(=O)CC[C@]4(C)[C@H]3CC[C@]12C | -7.6% | 26.9 | 32% | 6.5% | 37.5% | 2.45% |
| O=C1CC(c2ccccc2)Oc2ccccc21 (configuration not stated) | -24.5% | -58.1 | -16.8% | 8.2% | -25.2% | -24.1% |
| N#Cc1nc(C(O)c2ccccc2)oc1N (configuration not stated) | -6.75% | 16.4 | -7.05% | 11.8% | -10.3% | -71.1% |
| COCn1c2ccc(OC(C)=O)cc2c2c(=O)oc(N(C)C)nc21 | -14.8% | -31.6 | -29.4% | -5.5% | -11.6% | -11.7% |
| Cc1ccc(Cc2nn(C)c(=O)n2N)cc1 | -7.1% | -2.5 | 18.6% | -3% | -13.1% | -18.9% |
| O=C1CCC(c2ccccc2)(C2CCN(Cc3ccc(F)cc3)CC2)C(=O)N1 (configuration not stated) | -8.55% | 4.85 | -5.85% | -14.8% | 3.45% | 4.8% |
| CC(C)CCOC(=O)c1ccccc1Cl | 17.7% | 18.5 | 11.1% | 12.4% | 0.15% | -14.6% |
| CCOC(=O)NN1C(=O)c2cccc3c([N+](=O)[O-])ccc(c23)C1=O | 86.2% (active) | 61.9 | 93.5% (active) | 88.4% (active) | 78.3% (active) | 85.8% (active) |
